A number with no mark means an inactive call. Inconclusive results are not listed. Where a call stands in place of a potency, no number is given. Active and inactive are the calls of the source. The call rests on the fitted dose curve.

The first experiment deals with Muscarinic acetylcholine receptor M1 (Homo sapiens) (UniProt P11229). Kind of experiment: Cholinergic receptor muscarinic 1 (CHRM1) small molecule antagonists, cell-based qHTS assay (AID 1963588). Further: nearly all actives have a fitted effect of over 40% in size. The settings on record: CHRM1-CHO antagonist mode, calcium flux fluorescence; series mostly up to 61.5 µM. The essentials: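 Compounds were tested at 15 concentrations in three independent runs. Dye-loaded CHRM1-CHO cells were exposed 5 min at room temperature before stimulation by acetylcholine added at 50nM. Intracellular calcium was read kinetically on FDSS for 3 min.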
Chain of Muscarinic acetylcholine receptor M1 (Homo sapiens) (P11229 whole entry, looked up): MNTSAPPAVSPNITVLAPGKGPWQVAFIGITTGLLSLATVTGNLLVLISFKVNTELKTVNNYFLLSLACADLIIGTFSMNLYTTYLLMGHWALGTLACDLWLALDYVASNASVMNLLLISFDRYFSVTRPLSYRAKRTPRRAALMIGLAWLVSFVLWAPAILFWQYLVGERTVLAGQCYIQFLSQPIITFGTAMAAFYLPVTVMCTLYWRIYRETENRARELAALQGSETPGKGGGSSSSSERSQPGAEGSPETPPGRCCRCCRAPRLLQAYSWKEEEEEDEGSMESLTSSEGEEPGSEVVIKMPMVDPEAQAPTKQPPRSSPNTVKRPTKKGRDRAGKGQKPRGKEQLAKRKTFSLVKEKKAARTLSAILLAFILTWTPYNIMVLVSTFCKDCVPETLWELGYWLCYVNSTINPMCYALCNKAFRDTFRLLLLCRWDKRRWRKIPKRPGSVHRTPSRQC
In the case of `CC(CCO)CCCC(C)(C)O` (stereo unspecified), the Potency result is “inactive”.

As to `Cc1ccc2ccc3cccc4ccc1c2c34`, the Potency entry was “inactive”.

With `COC(=O)c1cc(Cl)cc(Cl)c1`, the Potency entry is “inactive”.

On to `Cc1ccc(-c2ncc(Cl)cc2-c2ccc(S(C)(=O)=O)cc2)cn1`, for which the Potency entry was “inactive”.

In the case of `COc1cc(N)ccc1C`, the Potency entry is “inactive”.

As to `CC1(C)CC(O)CC(C)(C)N1[O]`, the Potency result is “inactive”.

Regarding `C=CCCCCCCCCCCCCCC`, the activity, negative = inhibition is -25.1% [at 12.6 µM].

For `O=Cc1cc(O)ccc1Br`, the Potency entry was “inactive”.

`CCC(CC)CO`: the Potency result was “inactive”.

With `CC/C=C\CC/C=C/CO`, the Potency result was “inactive”.

As to `CC(CSC(=O)c1ccccc1)C(=O)N1C[C@@H](Sc2ccccc2)C[C@H]1C(=O)O` (stereo partly specified), the activity, negative = inhibition was 17.6% [at 12.6 µM].

For `O=C1CCCCCCCCCCCC(=O)OCCO1`, the Potency result is “inactive”.

As to `CCCCOC(=O)CCCCC(=O)OCCCC`, the Potency entry was “inactive”.

For `C=C[Si](OC)(OC)OC`, the Potency result is “inactive”.

With `Cc1c(Cl)cccc1Cl`, the Potency result is “inactive”.

Consider `CCCCC(CC)COC(=O)c1ccccc1` (stereo unspecified), for which the Potency result was “inactive”.

`CCN1CCC[C@H]1CNC(=O)c1c(OC)ccc(Br)c1OC`: the Potency entry is “inactive”.

As for `CCCCCCCCCCCCCCCC(=O)OCC`, the Potency entry was “inactive”.

The target is the same in the next experiment. Kind of experiment: Cholinergic receptor muscarinic 1 (CHRM1) small molecule agonists, cell-based qHTS assay (AID 1963589). Further: nearly all actives have a fitted effect of over 35% in size. The settings on record: CHRM1-CHO cells, agonist mode, calcium flux fluorescence; series mostly up to 76.8 µM. Put shortly: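 Agonist-mode calcium-flux screen: compounds at 15 concentrations, three independent runs, were pin-transferred onto dye-loaded human CHRM1-CHO cells. Fluorescence was then recorded kinetically every second over minutes.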
Background: In qHTS, concentration-response curves come from the screen itself.
As to `O=C=NCC1CCCC(CN=C=O)C1` (stereo unspecified), the Potency entry was “inactive”.

On to `CC(CCO)CCCC(C)(C)O` (stereo unspecified), for which the Potency result was “inactive”.

On to `Cc1ccc2ccc3cccc4ccc1c2c34`, for which the Potency entry is “inactive”.

`CCOc1ccc(NS(=O)(=O)c2ccc(N)cc2)nn1`: the Potency entry is “inactive”.

`COC(=O)c1cc(Cl)cc(Cl)c1`: the Potency result was “inactive”.

On to `Oc1cc2ccccc2c2ccccc12`, for which the Potency result is “inactive”.

With `Cc1ccc(-c2ncc(Cl)cc2-c2ccc(S(C)(=O)=O)cc2)cn1`, the Potency entry was “inactive”.

Consider `Cc1[nH]c(C)c(Cl)c(=O)c1Cl`, for which the activation was 0.215% [at 15.8 µM].

Consider `CCCNCCC`, for which the Potency entry is “inactive”.

Consider `COc1cc(N)ccc1C`, for which the Potency result was “inactive”.

For the molecule `Cc1ccc2c(c1)CCCN2`, the Potency result is “inactive”.

Consider `NCCCCCCNCCCCCCN`, for which the Potency entry is “inactive”.

In the case of `CN(C)CCOCCO`, the Potency result is “inactive”.

In the case of `CC1(C)CC(O)CC(C)(C)N1[O]`, the Potency result was “inactive”.

With `C=CCCCCCCCCCCCCCC`, the activation is -0.058% [at 15.8 µM].

Take `CCN1C=CN(C)C1C` (stereo unspecified): the Potency result is “inactive”.

In the case of `CC[N+](C)(CC)CCOC(=O)C1c2ccccc2Oc2ccccc21`, the Potency result was “inactive”.

For the molecule `NCCCN(CCO)CCO`, the Potency result was “inactive”.

On to `O=CN(CCO)CCO`, for which the Potency entry was “inactive”.

For the molecule `CCN(C(=O)N(CC)c1ccccc1)c1ccccc1`, the Potency entry is “inactive”.

As to `CCC(CC)CO`, the Potency result is “inactive”.

As for `CC/C=C\CC/C=C/CO`, the Potency entry was “inactive”.

`CC(CSC(=O)c1ccccc1)C(=O)N1C[C@@H](Sc2ccccc2)C[C@H]1C(=O)O` (stereo partly specified): the activation is -0.159% [at 15.8 µM].

As to `Cc1ccccc1N=C(N)Nc1ccccc1C`, the Potency entry was “inactive”.

For `C1C2OC2C2C1C1CC2C2OC12` (stereo unspecified), the Potency result is “inactive”.

As for `CC[N+](CC)(CC)CCOC(=O)C(C1CCCC1)C1CCCC1`, the Potency entry is “inactive”.

Consider `O=C1CCCCCCCCCCCC(=O)OCCO1`, for which the Potency entry was “inactive”.

As for `CCCCOC(=O)CCCCC(=O)OCCCC`, the Potency result was “inactive”.

As for `c1cc[c]([Bi]([c]2ccccc2)[c]2ccccc2)cc1`, the Potency entry is “inactive”.

For `C=C[Si](OC)(OC)OC`, the Potency result was “inactive”.

Take `CC(CC=O)CCCC(C)(C)O` (stereo unspecified): the Potency entry was “inactive”.

Regarding `CCOC(=O)C1=NN(c2ccccc2)C(=O)C1`, the Potency entry is “inactive”.

As to `Cc1c(Cl)cccc1Cl`, the Potency result is “inactive”.

For the molecule `O=C1c2cccc3c2[C@H](CCC3)CN1[C@@H]1CN2CCC1CC2`, the Potency result is “inactive”.

In the case of `CCCCC(CC)COC(=O)c1ccccc1` (stereo unspecified), the Potency result is “inactive”.

Take `CN(C)CCOC(=O)C(c1ccccc1)C1(O)CCCC1` (stereo unspecified): the Potency result is “inactive”.

For `CCN1CCC[C@H]1CNC(=O)c1c(OC)ccc(Br)c1OC`, the Potency entry was “inactive”.

With `CCCCCCCCCCCCCCCC(=O)OCC`, the Potency result is “inactive”.

The values above are taken from PubChem BioAssay (Tox21).
